Our source for the growth values is PubChem BioAssay (NCI).

What all share (experiment): NCI-60 one-dose screen, 48 h (100 = growth as untreated, 0 = no growth, -100 = all killed)
For one assay, the system named is HCT-15 colon. To be noted: 10 µM unless noted.
The next assay deals with HT29 colon. The following applies: 10 µM unless noted.
The test system of another assay is SNB-75 CNS. To be noted: 10 µM unless noted.
The next assay has as its system SNB-19 CNS. To be noted: 10 µM unless noted.
A further assay relates to U251 CNS. The following applies: 10 µM unless noted.
The test system of a further assay is PC-3 prostate. To be noted: 10 µM unless noted.
A further assay relates to SK-MEL-5 melanoma. The following applies: 10 µM unless noted.
Another assay concerns UACC-62 melanoma. To be noted: 10 µM unless noted.
Another assay has as its system LOX IMVI melanoma. The following applies: 10 µM unless noted.
The next assay has as its system SK-MEL-28 melanoma. The following applies: 10 µM unless noted.
The next assay concerns SK-MEL-2 melanoma. The following applies: 10 µM.
The subject of the next assay is EKVX NSCLC. The following applies: 10 µM unless noted.
Another assay deals with SN12C renal. To be noted: 10 µM unless noted.
A further assay has as its system UO-31 renal. The following applies: 10 µM unless noted.
In a further assay the test system is TK-10 renal. The following applies: 10 µM unless noted.
The subject of a further assay is ACHN renal. To be noted: 10 µM unless noted.
The test system of the next assay is A498 renal. To be noted: 10 µM unless noted.
The next assay has as its system CCRF-CEM leukemia. To be noted: 10 µM unless noted.
A further assay deals with MOLT-4 leukemia. The following applies: 10 µM unless noted.
In another assay the test system is CAKI-1 renal. The following applies: 10 µM unless noted.

Compounds without any hit were thinned out: in the full panel of roughly 83,000, 20% have a hit.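 The endpoint reported here, percent growth, reads 100 for growth as untreated, 0 for no net growth and -100 for all cells dead.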 Unmarked numbers belong to inactive results. Calls of active or inactive are those of the source. How the source made its calls: active means growth percent below 10; inactive means the rest.

Turning to `CC(C)=CCc1cc2c(cc1O)C1=C(C(=O)C3=C(NCCS3(=O)=O)C1=O)C(C=C(C)C)O2` (stereo not given), the growth with HCT-15 colon is 39.8%; in the assay on HT29 colon it was 47.9%; in the assay with SNB-75 CNS, 71.4%; with SNB-19 CNS, 31.7%; in the assay on U251 CNS, 1.89% (active); with PC-3 prostate it was 16.4%. Besides, the growth was 5.34% (active) in the assay on SK-MEL-5 melanoma; 28.2% in the assay on UACC-62 melanoma; 4.56% (active) with LOX IMVI melanoma; 24.3% in the assay on SK-MEL-28 melanoma; 19.3% in the assay on SK-MEL-2 melanoma; 48.6% in the assay with EKVX NSCLC. The growth in the assay with SN12C renal was -43.3% (active); with UO-31 renal, 41.6%; with TK-10 renal, 122%; in the assay on ACHN renal it was 62.4%; in the assay on A498 renal, 94.9%; in the assay on CCRF-CEM leukemia, 0.962% (active). Also, in the assay on MOLT-4 leukemia, the growth is -22.3% (active).

As to `Clc1ccc2c(NCCCNCc3ccc4c(c3)OCO4)ccnc2c1`, the growth in the assay with HCT-15 colon was 13.2%; in the assay with HT29 colon it was 4.6% (active); with SNB-75 CNS it was 96.2%; in the assay on SNB-19 CNS, 88.7%; in the assay with U251 CNS it was 10.6%; in the assay with PC-3 prostate it was 51.6%. The growth with SK-MEL-5 melanoma is -96% (active); in the assay on UACC-62 melanoma, 89.8%; in the assay on LOX IMVI melanoma, 8.83% (active); with SK-MEL-28 melanoma, 51.2%; in the assay with SK-MEL-2 melanoma it was 29.3%; with EKVX NSCLC it was 71.8%. In addition, the growth with SN12C renal is 66.6%; with UO-31 renal it was 35.8%; with TK-10 renal, 78.4%; in the assay with ACHN renal it was 40.6%; with A498 renal, 101%; in the assay on MOLT-4 leukemia it was 25.1%.

Consider `Cc1cc2c(-c3nc4ccccn4c3N)c(O)c(O)cc2c(O)c1-c1c(C)cc2c(-c3nc4ccccn4c3N)c(O)c(O)cc2c1O`, for which the growth with HCT-15 colon was 17.8%; in the assay with HT29 colon it was 8.01% (active); in the assay with SNB-75 CNS it was 18%; in the assay on SNB-19 CNS, 12.8%; in the assay on U251 CNS, 8% (active); in the assay on PC-3 prostate it was 16.3%. Besides, the growth was -7.68% (active) in the assay on SK-MEL-5 melanoma; 5.54% (active) in the assay with UACC-62 melanoma; 7.21% (active) in the assay on LOX IMVI melanoma; 38.3% with SK-MEL-28 melanoma; -20.6% (active) with SK-MEL-2 melanoma; 21.8% in the assay on EKVX NSCLC. In addition, the growth is 10.1% with SN12C renal; 31.2% in the assay with UO-31 renal; 11.9% with TK-10 renal; 17.4% in the assay with ACHN renal; 2.77% (active) in the assay with A498 renal; 23.5% in the assay with MOLT-4 leukemia.

Regarding `c1cc[n+](Cc2c3ccccc3cc3c2ccc2ccccc23)cc1`, the growth was 91.5% in the assay with HCT-15 colon; 25.6% in the assay on HT29 colon; 29.6% in the assay on SNB-75 CNS; 6.26% (active) with SNB-19 CNS; 6.64% (active) in the assay with U251 CNS; 42% in the assay with PC-3 prostate. In addition, the growth is -60.1% (active) with SK-MEL-5 melanoma; 11.2% with UACC-62 melanoma; 48.8% in the assay with LOX IMVI melanoma; -2.27% (active) with SK-MEL-28 melanoma; 25% with SK-MEL-2 melanoma; 58.3% in the assay with EKVX NSCLC. Also, the growth with SN12C renal was 0.929% (active); with UO-31 renal it was 81.9%; with TK-10 renal, 78.1%; in the assay with ACHN renal it was 103%; in the assay on A498 renal it was 80.2%; with MOLT-4 leukemia, 25.6%.

On to `COc1cc(OC)c(C(=O)/C=C/c2cc3c(cc2OCc2ccccc2)OC(C)(C)CC3)cc1CC=C(C)C`, for which the growth in the assay with HCT-15 colon is 39.7%; in the assay on HT29 colon, 57.9%; in the assay with SNB-75 CNS, 39.2%; with SNB-19 CNS, 80.7%; with U251 CNS, 29.7%; with PC-3 prostate it was 25.2%. Also, the growth was 50.4% with SK-MEL-5 melanoma; 38.7% in the assay with UACC-62 melanoma; 38.9% in the assay on LOX IMVI melanoma; 53.3% in the assay on SK-MEL-28 melanoma; 82.3% in the assay on SK-MEL-2 melanoma; 61.1% with EKVX NSCLC. The growth in the assay on SN12C renal is 47.6%; in the assay with UO-31 renal, 51.4%; with TK-10 renal, 81.7%; in the assay on ACHN renal it was 68.2%; in the assay with A498 renal, 98.9%; with MOLT-4 leukemia, -0.0389% (active).

For `N#Cc1cc2[nH]c3ccc(OC(F)(F)F)cc3c2oc1=O`, the growth with HCT-15 colon is 58.8%; in the assay with HT29 colon it was 79.6%; in the assay on SNB-75 CNS it was 53.6%; in the assay with SNB-19 CNS, 93.6%; in the assay on U251 CNS, 73.2%; with PC-3 prostate it was 60.3%. In addition, the growth with SK-MEL-5 melanoma is 70.8%; in the assay with UACC-62 melanoma, 88.9%; in the assay with LOX IMVI melanoma, 74.5%; with SK-MEL-28 melanoma, 93%; in the assay with SK-MEL-2 melanoma, 66.5%; with EKVX NSCLC it was 76.1%. The growth in the assay with SN12C renal is 95.9%; in the assay on UO-31 renal, 59.1%; in the assay with TK-10 renal, 132%; in the assay on ACHN renal, 84.4%; with A498 renal, 76.8%; in the assay on CCRF-CEM leukemia, 90.4%. Moreover, in the assay on MOLT-4 leukemia, the growth is 84.5%.

Consider `CC1(O)CCC2CC3OC3(C)CCC3OC3(C)C(O)CC1C2(C)C` (stereo not given), for which the growth is 102% in the assay on HCT-15 colon; 102% in the assay on HT29 colon; 95.3% in the assay on SNB-75 CNS; 99.3% with SNB-19 CNS; 98.3% in the assay on U251 CNS; 87.4% in the assay with PC-3 prostate. The growth in the assay with SK-MEL-5 melanoma is 112%; in the assay on UACC-62 melanoma, 98.3%; with LOX IMVI melanoma, 93.7%; with SK-MEL-28 melanoma, 112%; in the assay on SK-MEL-2 melanoma it was 103%; with EKVX NSCLC it was 87.8%. The growth was 103% in the assay with SN12C renal; 107% with TK-10 renal; 101% in the assay with ACHN renal; 99.2% in the assay on CAKI-1 renal; 91.5% with CCRF-CEM leukemia; 106% with MOLT-4 leukemia.

On to `COC(=O)C1CCc2sc3ncnc(Nc4cn[nH]c4C(=O)Nc4ccc(CN5CCN(C)CC5)cc4)c3c21` (stereo not given), for which the growth is 7.28% (active) in the assay on HCT-15 colon; -0.301% (active) in the assay on HT29 colon; -22.4% (active) in the assay on SNB-75 CNS; 21.6% in the assay with SNB-19 CNS; -24.2% (active) in the assay on U251 CNS; 9.88% (active) in the assay on PC-3 prostate. Further, the growth is -59.3% (active) in the assay with SK-MEL-5 melanoma; 58.8% with UACC-62 melanoma; 0.377% (active) in the assay with LOX IMVI melanoma; 23.5% in the assay on SK-MEL-28 melanoma; -20.4% (active) in the assay with SK-MEL-2 melanoma; 8.24% (active) with EKVX NSCLC. The growth is 12.7% in the assay on SN12C renal; -15.3% (active) in the assay with UO-31 renal; 5.51% (active) in the assay on TK-10 renal; 4.58% (active) in the assay with ACHN renal; -25.6% (active) in the assay with A498 renal; -6.03% (active) in the assay with MOLT-4 leukemia.

For `CSC1=C(N)C(=O)c2[nH]cc(CO)c2C1=N`, the growth is -89.2% (active) in the assay on HCT-15 colon; -9.17% (active) in the assay on HT29 colon; -80.2% (active) in the assay with SNB-75 CNS; -92.2% (active) with SNB-19 CNS; -95.1% (active) in the assay with U251 CNS; -39.9% (active) with PC-3 prostate. Moreover, the growth is -98.8% (active) in the assay on SK-MEL-5 melanoma; -83.2% (active) in the assay with UACC-62 melanoma; -84.9% (active) with LOX IMVI melanoma; -78% (active) in the assay with SK-MEL-28 melanoma; -52.3% (active) in the assay on SK-MEL-2 melanoma; -56.6% (active) with EKVX NSCLC. The growth in the assay with SN12C renal was -49% (active); with UO-31 renal, -96% (active); with TK-10 renal it was -83.7% (active); with ACHN renal it was 1.86% (active); in the assay on A498 renal, -89.6% (active); with CCRF-CEM leukemia it was 3.16% (active). For the same molecule, in the assay with MOLT-4 leukemia, the growth is -24.3% (active).
